About 2,000 (36%) of roughly 5,500 compounds were called active. Another 18% or so got no clear call; they are omitted. Cut-off read from the data, not from the text of the source: active = normalized growth mostly below about 0.91 (no sharp cut-off); inconclusive = no clear call, values can overlap the other calls; inactive = mostly above about 0.92. This is one part of the list.
Assay: chemical genetic growth profiling, strain panel (AID 1159580);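 note: tested at 20 µM; growth read once vehicle control cultures reached saturation at 30 °C; 1 = growth at the plate median or of vehicle wells; lower values mean less growth of the strain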
Settings: S. cerevisiae deletion strains, growth OD
[1] = locus YGR078C, strain PAC10, stronger effect = lower value
[2] = locus YNL322C, strain KRE1, stronger effect = lower value
[3] = locus YPL241C, strain CIN2, stronger effect = lower value
[4] = locus YDL101C, strain DUN1, stronger effect = lower value
[5] = locus YHR030C, strain SLT2, stronger effect = lower value

Measured: normalized growth

CCCCS(=N)(=O)CC[C@H](N)C(=O)O (some centres undefined)
inactive: locus YAL040C, strain CLN3, stronger effect = lower value 0.986 | locus YDR363W, strain ESC2, stronger effect = lower value 0.99 | locus YER002W, strain NOP16, stronger effect = lower value 1.01 | [1] 0.995 | locus YNL175C, strain NOP13, stronger effect = lower value 0.984 | locus YNL197C, strain WHI3, stronger effect = lower value 0.991 | locus YNL224C, strain SQS1, stronger effect = lower value 0.983 | [2] 0.994 | locus YOR083W, strain WHI5 (second series), stronger effect = lower value 0.977 | [3] 1

COc1ccc2c(c1)CCc1sc(NC(=O)c3ccco3)nc1-2
active: [5] 0.757 | locus YLR113W, strain HOG1, stronger effect = lower value 0.823
inactive: locus YAR019C, strain CDC15, stronger effect = lower value 0.957 | locus YBL105C, strain PKC1, stronger effect = lower value 0.961 | locus YBR135W, strain CKS1, stronger effect = lower value 0.953 | locus YBR136W, strain MEC1, stronger effect = lower value 0.969 | locus YBR160W, strain CDC28, stronger effect = lower value 0.965 | locus YDL017W, strain CDC7, stronger effect = lower value 0.971 | locus YDL028C, strain MPS1, stronger effect = lower value 0.971 | [4] 0.993 | locus YDL108W, strain KIN28, stronger effect = lower value 0.947 | locus YDL132W, strain cdc53, stronger effect = lower value 0.97 | locus YDL214C, strain PRR2, stronger effect = lower value 0.901 | locus YDR052C, strain DBF4, stronger effect = lower value 0.969 | locus YDR054C, strain cdc34, stronger effect = lower value 0.955 | locus YDR226W, strain ADK1, stronger effect = lower value 0.957 | locus YDR477W, strain SNF1, stronger effect = lower value 0.889 | locus YER123W, strain YCK3, stronger effect = lower value 0.858 | locus YER133W, strain GLC7, stronger effect = lower value 0.872 | locus YFL009W, strain cdc4, stronger effect = lower value 0.963 | locus YFL029C, strain CAK1, stronger effect = lower value 0.959 | locus YFR003C, strain YPI1, stronger effect = lower value 0.964 | locus YFR019W, strain FAB1, stronger effect = lower value 0.996 | locus YFR028C, strain CDC14, stronger effect = lower value 0.95 | locus YGR040W, strain KSS1, stronger effect = lower value 0.872 | locus YGR052W, strain FMP48, stronger effect = lower value 0.94 | locus YGR092W, strain DBF2, stronger effect = lower value 0.803 | locus YHR079C, strain IRE1, stronger effect = lower value 0.952 | locus YHR082C, strain KSP1, stronger effect = lower value 0.918 | locus YHR205W, strain SCH9, stronger effect = lower value 0.921 | locus YIL147C, strain SLN1, stronger effect = lower value 0.957 | locus YJL095W, strain BCK1, stronger effect = lower value 0.895 | locus YJL128C, strain PBS2, stronger effect = lower value 0.934 | locus YJL157C, strain FAR1, stronger effect = lower value 0.889 | locus YJR016C, strain ILV3, stronger effect = lower value 0.961 | locus YJR066W, strain TOR1 (second series), stronger effect = lower value 0.872 | locus YJR066W, strain TOR1, stronger effect = lower value 0.924 | locus YKL048C, strain ELM1, stronger effect = lower value 0.959 | locus YKL067W, strain YNK1, stronger effect = lower value 0.92 | locus YKL101W, strain HSL1, stronger effect = lower value 0.941 | locus YKL193C, strain SDS22, stronger effect = lower value 0.95 | locus YKL203C, strain TOR2, stronger effect = lower value 0.951 | locus YLR133W, strain CKI1, stronger effect = lower value 0.93 | locus YLR403W, strain SFP1, stronger effect = lower value 0.915 | locus YML070W, strain DAK1, stronger effect = lower value 0.88 | locus YMR001C, strain CDC5, stronger effect = lower value 0.946 | locus YMR205C, strain PFK2 (second series), stronger effect = lower value 0.927 | locus YMR277W, strain FCP1, stronger effect = lower value 0.954 | locus YNL006W, strain LST8, stronger effect = lower value 0.967 | locus YNL020C, strain ARK1, stronger effect = lower value 0.928 | locus YNL161W, strain CBK1, stronger effect = lower value 0.96 | locus YNL183C, strain NPR1, stronger effect = lower value 0.938 | locus YNL207W, strain RIO2, stronger effect = lower value 0.96 | locus YNL222W, strain SSU72, stronger effect = lower value 0.957 | locus YNL307C, strain MCK1 (second series), stronger effect = lower value 0.94 | locus YOL078W, strain AVO1, stronger effect = lower value 0.961 | locus YOL136C, strain PFK27, stronger effect = lower value 0.882 | locus YOR061W, strain CKA2, stronger effect = lower value 0.887 | locus YOR119C, strain RIO1, stronger effect = lower value 0.865 | locus YOR231W, strain MKK1, stronger effect = lower value 0.932 | locus YOR329C, strain SCD5, stronger effect = lower value 0.969 | locus YPL031C, strain PHO85, stronger effect = lower value 0.828 | locus YPL153C, strain RAD53, stronger effect = lower value 0.845 | locus YPL204W, strain HRR25, stronger effect = lower value 0.896 | locus YPL209C, strain IPL1, stronger effect = lower value 0.968 | locus YPL256C, strain CLN2, stronger effect = lower value 0.918 | locus YPR025C, strain CCL1, stronger effect = lower value 0.953 | locus YPR106W, strain ISR1, stronger effect = lower value 0.969 | locus YPR111W, strain DBF20, stronger effect = lower value 0.967 | strain NNK1, stronger effect = lower value 0.973 | strain TSCII, stronger effect = lower value 0.959

COc1ccc(C(=O)c2sc(Nc3ccccc3)nc2-c2ccccc2)cc1
inactive: locus YAL013W, strain DEP1, stronger effect = lower value 0.999 | locus YBR229C, strain ROT2, stronger effect = lower value 0.979 | locus YCL061C, strain MRC1, stronger effect = lower value 1 | [4] 1 | locus YDR150W, strain NUM1, stronger effect = lower value 1.01 | locus YEL061C, strain CIN8, stronger effect = lower value 0.96 | [1] 0.994 | [5] 0.907 | locus YHR087W, strain rtc3, stronger effect = lower value 0.958 | locus YJR043C, strain POL32, stronger effect = lower value 0.988 | locus YJR075W, strain HOC1, stronger effect = lower value 0.975 | locus YKL190W, strain CNB1, stronger effect = lower value 0.997 | locus YLR039C, strain RIC1, stronger effect = lower value 0.825 | locus YLR058C, strain SHM2 (second series), stronger effect = lower value 1.02 | locus YLR085C, strain ARP6, stronger effect = lower value 0.853 | locus YLR262C, strain YPT6, stronger effect = lower value 0.993 | locus YML094W, strain GIM5, stronger effect = lower value 0.927 | locus YMR219W, strain ESC1, stronger effect = lower value 0.976 | locus YMR263W, strain SAP30, stronger effect = lower value 0.971 | locus YMR307W, strain GAS1, stronger effect = lower value 0.925 | locus YNL153C, strain GIM3, stronger effect = lower value 1.03 | locus YNL298W, strain CLA4 (second series), stronger effect = lower value 0.953 | [2] 0.989 | locus YNR030W, strain Alg12, stronger effect = lower value 0.913 | locus YOL006C, strain TOP1, stronger effect = lower value 0.893 | locus YPL055C, strain LGE1, stronger effect = lower value 0.916 | [3] 0.898 | locus YPR135W, strain CTF4, stronger effect = lower value 0.857
